# How the values were obtained:
# [1] = target: Tyrosine-protein kinase Lyn (Homo sapiens) (UniProt P07948); conditions: at 1 µM
# [2] = target: Mitogen-activated protein kinase 3 (Homo sapiens) (UniProt P27361); conditions: at 1 µM
# [3] = target: Serine/threonine-protein kinase MARK1 (Homo sapiens) (UniProt Q9P0L2); conditions: at 1 µM
# [4] = target: Serine/threonine-protein kinase MARK1 (Homo sapiens) (UniProt Q9P0L2); conditions: at 10 µM
# [5] = target: Maternal embryonic leucine zipper kinase (Homo sapiens) (UniProt Q14680); conditions: at 1 µM
# [6] = target: Maternal embryonic leucine zipper kinase (Homo sapiens) (UniProt Q14680); conditions: at 10 µM
# [7] = target: Tyrosine-protein kinase Lyn (Homo sapiens) (UniProt P07948); conditions: at 10 µM
# [8] = target: Mitogen-activated protein kinase 3 (Homo sapiens) (UniProt P27361); conditions: at 10 µM
# [9] = target: Dual specificity mitogen-activated protein kinase kinase 1 (Homo sapiens) (UniProt Q02750); conditions: at 10 µM
# [10] = target: Mitogen-activated protein kinase 1 (Homo sapiens) (UniProt P28482); conditions: at 10 µM
# [11] = target: MAP kinase-activated protein kinase 2 (Homo sapiens) (UniProt P49137); conditions: at 1 µM
# [12] = target: MAP kinase-activated protein kinase 3 (Homo sapiens) (UniProt Q16644); conditions: at 10 µM
# [13] = target: Misshapen-like kinase 1 (Homo sapiens) (UniProt Q8N4C8); conditions: at 10 µM
# [14] = target: Mitogen-activated protein kinase 1 (Homo sapiens) (UniProt P28482); conditions: at 1 µM
# [15] = target: Dual specificity mitogen-activated protein kinase kinase 1 (Homo sapiens) (UniProt Q02750); conditions: at 1 µM
# [16] = target: Misshapen-like kinase 1 (Homo sapiens) (UniProt Q8N4C8); conditions: at 1 µM
# Sequence of Mitogen-activated protein kinase 3 (Homo sapiens) (P27361 whole entry): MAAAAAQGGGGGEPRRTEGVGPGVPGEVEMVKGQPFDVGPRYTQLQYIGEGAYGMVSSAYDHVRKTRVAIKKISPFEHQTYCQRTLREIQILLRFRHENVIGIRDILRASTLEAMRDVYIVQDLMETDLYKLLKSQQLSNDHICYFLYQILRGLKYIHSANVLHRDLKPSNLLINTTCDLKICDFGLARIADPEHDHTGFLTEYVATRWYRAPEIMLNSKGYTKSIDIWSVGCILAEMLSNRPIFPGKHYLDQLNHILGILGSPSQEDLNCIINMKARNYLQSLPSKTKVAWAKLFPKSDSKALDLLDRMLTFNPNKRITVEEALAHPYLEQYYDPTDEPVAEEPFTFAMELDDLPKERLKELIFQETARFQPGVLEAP
# Sequence of Mitogen-activated protein kinase 1 (Homo sapiens) (P28482 whole entry): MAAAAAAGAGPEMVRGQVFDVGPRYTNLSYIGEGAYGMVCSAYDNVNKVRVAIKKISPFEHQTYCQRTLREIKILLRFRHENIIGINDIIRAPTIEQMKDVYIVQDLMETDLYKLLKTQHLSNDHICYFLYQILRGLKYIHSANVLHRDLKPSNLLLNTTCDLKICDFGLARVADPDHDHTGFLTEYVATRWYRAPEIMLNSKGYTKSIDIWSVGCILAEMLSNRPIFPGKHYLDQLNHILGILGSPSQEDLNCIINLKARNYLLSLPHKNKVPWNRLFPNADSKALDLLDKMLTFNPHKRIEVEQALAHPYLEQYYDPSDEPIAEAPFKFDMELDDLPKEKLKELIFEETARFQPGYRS
# Sequence of MAP kinase-activated protein kinase 3 (Homo sapiens) (Q16644 whole entry, looked up): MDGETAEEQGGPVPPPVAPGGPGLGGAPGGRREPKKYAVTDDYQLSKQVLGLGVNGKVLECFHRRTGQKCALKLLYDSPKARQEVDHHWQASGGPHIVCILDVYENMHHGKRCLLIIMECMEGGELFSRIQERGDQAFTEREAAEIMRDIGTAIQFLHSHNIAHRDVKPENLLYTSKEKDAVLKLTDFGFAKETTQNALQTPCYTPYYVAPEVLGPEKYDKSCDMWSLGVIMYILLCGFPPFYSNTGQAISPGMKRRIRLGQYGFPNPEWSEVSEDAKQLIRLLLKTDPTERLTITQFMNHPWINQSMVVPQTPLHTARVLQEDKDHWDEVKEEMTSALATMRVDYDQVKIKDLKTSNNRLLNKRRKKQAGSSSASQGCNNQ
# Sequence of Dual specificity mitogen-activated protein kinase kinase 1 (Homo sapiens) (Q02750 whole entry): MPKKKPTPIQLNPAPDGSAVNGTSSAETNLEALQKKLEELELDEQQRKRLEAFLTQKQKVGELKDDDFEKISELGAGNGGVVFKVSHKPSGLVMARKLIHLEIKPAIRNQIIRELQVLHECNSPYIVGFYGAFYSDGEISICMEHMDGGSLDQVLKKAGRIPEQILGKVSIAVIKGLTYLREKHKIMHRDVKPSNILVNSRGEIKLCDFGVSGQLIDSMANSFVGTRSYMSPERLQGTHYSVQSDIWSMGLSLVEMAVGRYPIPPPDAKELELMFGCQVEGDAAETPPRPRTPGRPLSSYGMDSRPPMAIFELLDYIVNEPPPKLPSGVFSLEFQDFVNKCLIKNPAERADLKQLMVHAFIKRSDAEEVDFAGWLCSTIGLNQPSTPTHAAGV
# Sequence of Tyrosine-protein kinase Lyn (Homo sapiens) (P07948 2-512 limits assumed): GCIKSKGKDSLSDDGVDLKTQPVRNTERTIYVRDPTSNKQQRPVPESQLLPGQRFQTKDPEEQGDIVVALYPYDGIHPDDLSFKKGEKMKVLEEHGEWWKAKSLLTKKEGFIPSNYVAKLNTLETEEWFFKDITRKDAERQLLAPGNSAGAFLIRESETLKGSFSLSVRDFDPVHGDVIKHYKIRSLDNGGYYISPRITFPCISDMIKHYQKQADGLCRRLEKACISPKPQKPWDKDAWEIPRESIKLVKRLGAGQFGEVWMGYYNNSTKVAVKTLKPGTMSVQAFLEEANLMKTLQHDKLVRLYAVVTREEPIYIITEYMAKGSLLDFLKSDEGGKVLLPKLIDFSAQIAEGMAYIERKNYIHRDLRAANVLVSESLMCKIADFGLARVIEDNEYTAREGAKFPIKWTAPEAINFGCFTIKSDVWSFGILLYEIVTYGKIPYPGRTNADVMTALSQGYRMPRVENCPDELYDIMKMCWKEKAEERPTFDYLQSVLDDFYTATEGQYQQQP
# Sequence of Misshapen-like kinase 1 (Homo sapiens) (Q8N4C8 whole entry, looked up): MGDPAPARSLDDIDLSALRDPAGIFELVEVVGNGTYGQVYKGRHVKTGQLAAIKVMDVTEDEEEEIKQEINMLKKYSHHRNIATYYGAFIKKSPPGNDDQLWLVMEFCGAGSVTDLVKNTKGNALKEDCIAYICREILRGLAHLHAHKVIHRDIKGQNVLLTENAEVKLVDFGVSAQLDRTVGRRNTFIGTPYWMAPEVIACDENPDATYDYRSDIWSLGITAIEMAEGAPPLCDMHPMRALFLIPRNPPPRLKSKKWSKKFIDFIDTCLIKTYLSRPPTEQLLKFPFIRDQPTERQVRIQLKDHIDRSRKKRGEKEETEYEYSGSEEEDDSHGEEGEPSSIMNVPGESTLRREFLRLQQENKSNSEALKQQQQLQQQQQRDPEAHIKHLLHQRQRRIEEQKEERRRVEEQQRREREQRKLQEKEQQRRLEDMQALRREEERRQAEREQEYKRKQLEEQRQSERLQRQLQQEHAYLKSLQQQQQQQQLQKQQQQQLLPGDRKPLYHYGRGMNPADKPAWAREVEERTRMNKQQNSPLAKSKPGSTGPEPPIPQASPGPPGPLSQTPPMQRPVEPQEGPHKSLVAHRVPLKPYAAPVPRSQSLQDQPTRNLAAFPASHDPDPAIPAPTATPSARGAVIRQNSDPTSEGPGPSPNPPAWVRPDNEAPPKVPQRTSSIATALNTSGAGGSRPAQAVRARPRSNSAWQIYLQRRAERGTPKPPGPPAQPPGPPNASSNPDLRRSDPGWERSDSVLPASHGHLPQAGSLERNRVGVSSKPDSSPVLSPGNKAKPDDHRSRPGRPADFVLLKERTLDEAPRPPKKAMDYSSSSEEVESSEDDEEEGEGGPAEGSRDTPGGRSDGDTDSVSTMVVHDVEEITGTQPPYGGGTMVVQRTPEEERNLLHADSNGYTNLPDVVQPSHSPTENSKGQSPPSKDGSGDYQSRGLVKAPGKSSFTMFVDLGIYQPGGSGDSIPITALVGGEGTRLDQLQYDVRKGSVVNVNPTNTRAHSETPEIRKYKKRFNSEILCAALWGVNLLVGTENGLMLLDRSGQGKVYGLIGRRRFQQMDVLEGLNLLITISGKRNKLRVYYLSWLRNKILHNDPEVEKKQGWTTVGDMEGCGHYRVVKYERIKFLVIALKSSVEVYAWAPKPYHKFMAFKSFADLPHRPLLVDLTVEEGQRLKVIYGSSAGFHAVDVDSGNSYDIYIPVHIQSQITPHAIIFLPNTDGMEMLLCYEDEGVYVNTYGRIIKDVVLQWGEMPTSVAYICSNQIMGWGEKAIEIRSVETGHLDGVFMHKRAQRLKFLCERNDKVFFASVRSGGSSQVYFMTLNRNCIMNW
# Sequence of Maternal embryonic leucine zipper kinase (Homo sapiens) (Q14680 whole entry, looked up): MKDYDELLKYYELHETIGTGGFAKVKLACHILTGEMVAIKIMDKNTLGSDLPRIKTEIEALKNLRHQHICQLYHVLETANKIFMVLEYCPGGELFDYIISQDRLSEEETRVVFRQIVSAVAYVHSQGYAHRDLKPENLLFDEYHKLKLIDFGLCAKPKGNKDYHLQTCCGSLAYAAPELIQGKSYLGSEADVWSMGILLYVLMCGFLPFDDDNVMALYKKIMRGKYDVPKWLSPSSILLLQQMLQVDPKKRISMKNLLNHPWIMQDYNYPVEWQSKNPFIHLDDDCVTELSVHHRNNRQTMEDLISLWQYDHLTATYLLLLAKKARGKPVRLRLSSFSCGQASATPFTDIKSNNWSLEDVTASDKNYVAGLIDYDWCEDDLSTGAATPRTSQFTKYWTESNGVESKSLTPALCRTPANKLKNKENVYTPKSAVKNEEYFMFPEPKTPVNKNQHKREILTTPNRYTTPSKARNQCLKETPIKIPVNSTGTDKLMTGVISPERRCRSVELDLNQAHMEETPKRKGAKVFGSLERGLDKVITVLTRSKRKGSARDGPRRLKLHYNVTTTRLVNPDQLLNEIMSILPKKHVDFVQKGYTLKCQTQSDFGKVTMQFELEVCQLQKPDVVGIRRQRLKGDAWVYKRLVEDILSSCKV
# Sequence of Serine/threonine-protein kinase MARK1 (Homo sapiens) (Q9P0L2 whole entry, looked up): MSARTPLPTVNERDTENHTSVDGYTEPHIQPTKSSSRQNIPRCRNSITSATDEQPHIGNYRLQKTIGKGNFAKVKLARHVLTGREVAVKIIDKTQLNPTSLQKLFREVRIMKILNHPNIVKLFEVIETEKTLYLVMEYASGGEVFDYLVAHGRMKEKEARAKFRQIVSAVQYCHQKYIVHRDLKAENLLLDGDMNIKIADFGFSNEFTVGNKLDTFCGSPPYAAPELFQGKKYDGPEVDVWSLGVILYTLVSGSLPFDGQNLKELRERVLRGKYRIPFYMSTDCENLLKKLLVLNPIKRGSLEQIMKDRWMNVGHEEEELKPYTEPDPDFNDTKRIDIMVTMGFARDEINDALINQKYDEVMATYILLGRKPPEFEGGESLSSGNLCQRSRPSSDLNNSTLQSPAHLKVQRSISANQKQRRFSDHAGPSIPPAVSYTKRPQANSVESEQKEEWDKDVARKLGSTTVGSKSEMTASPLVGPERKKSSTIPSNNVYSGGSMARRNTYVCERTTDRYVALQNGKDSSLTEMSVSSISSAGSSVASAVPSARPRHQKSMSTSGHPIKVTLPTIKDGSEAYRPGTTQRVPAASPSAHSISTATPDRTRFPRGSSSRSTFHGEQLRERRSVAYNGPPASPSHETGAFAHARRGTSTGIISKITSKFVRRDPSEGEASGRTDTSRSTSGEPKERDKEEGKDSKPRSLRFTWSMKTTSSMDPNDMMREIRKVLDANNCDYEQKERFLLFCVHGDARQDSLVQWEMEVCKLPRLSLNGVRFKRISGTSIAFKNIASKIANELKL
compound,measurement,setting,value
NC(=O)c1ccc(-c2nc(-c3ccc4c(c3)OCCO4)c(-c3ccccn3)[nH]2)cc1,residual activity,[1],83%
same,residual activity,[2],96%
same,residual activity,[3],96%
same,residual activity,[4],89%
same,residual activity,[5],73%
same,residual activity,[6],70%
Nc1nccc(-c2c(-c3ccc(F)cc3)ncn2C2CCNCC2)n1,residual activity,[1],50%
same,residual activity,[7],6%
same,residual activity,[8],35%
same,residual activity,[9],119%
same,residual activity,[5],71%
same,residual activity,[6],27%
Nc1ncnc2c1cnn2-c1ccccc1,residual activity,[1],95%
same,residual activity,[7],82%
same,residual activity,[2],82%
same,residual activity,[8],80%
same,residual activity,[10],95%
same,residual activity,[11],92%
same,residual activity,[12],92%
same,residual activity,[3],89%
same,residual activity,[4],88%
same,residual activity,[9],79%
same,residual activity,[5],95%
same,residual activity,[6],73%
same,residual activity,[13],99%
O=C(Nc1ccc(Cl)cc1)c1ccccc1NCc1ccncc1,residual activity,[1],30%
same,residual activity,[7],2%
same,residual activity,[2],77%
same,residual activity,[8],80%
same,residual activity,[5],75%
Cn1c2ccccc2c2c3c(c4c5ccccc5n(CCC#N)c4c21)CNC3=O,residual activity,[1],21%
same,residual activity,[7],9%
same,residual activity,[2],52%
same,residual activity,[14],48%
same,residual activity,[10],44%
same,residual activity,[12],77%
same,residual activity,[3],4%
same,residual activity,[4],5%
same,residual activity,[15],36%
same,residual activity,[9],34%
same,residual activity,[5],9%
same,residual activity,[6],4%
same,residual activity,[16],21%
same,residual activity,[13],16%
N#Cc1c(NC(=O)c2cccc3ccccc23)sc2c1CCCC2,residual activity,[1],90%
same,residual activity,[7],62%
same,residual activity,[10],92%
same,residual activity,[12],88%
same,residual activity,[3],100%
same,residual activity,[4],92%
same,residual activity,[5],87%
same,residual activity,[6],91%
same,residual activity,[16],95%
same,residual activity,[13],93%
O=C1Cc2c([nH]c3ccc(Br)cc23)-c2ccccc2N1,residual activity,[1],10%
same,residual activity,[7],1%
same,residual activity,[12],89%
same,residual activity,[3],51%
same,residual activity,[4],12%
same,residual activity,[9],82%
same,residual activity,[5],89%
same,residual activity,[6],68%
O=c1cc(N2CCOCC2)oc2c(-c3ccccc3)cccc12,residual activity,[7],74%
same,residual activity,[2],78%
same,residual activity,[8],73%
same,residual activity,[6],72%
O=C(Nc1nc2ccccc2n1CCN1CCOCC1)c1cccc([N+](=O)[O-])c1,residual activity,[7],87%
same,residual activity,[12],84%
same,residual activity,[3],80%
same,residual activity,[4],81%
same,residual activity,[15],66%
same,residual activity,[9],81%
same,residual activity,[5],65%
same,residual activity,[6],45%
O=S(=O)(NCCNC/C=C/c1ccc(Br)cc1)c1cccc2cnccc12,residual activity,[7],49%
same,residual activity,[8],70%
same,residual activity,[3],76%
same,residual activity,[4],37%
same,residual activity,[5],45%
same,residual activity,[6],9%
same,residual activity,[13],75%
Nc1n[nH]c2nc3ccccc3nc12,residual activity,[1],75%
same,residual activity,[7],67%
same,residual activity,[14],123%
same,residual activity,[12],94%
same,residual activity,[3],75%
same,residual activity,[4],74%
same,residual activity,[15],87%
same,residual activity,[9],85%
same,residual activity,[5],97%
same,residual activity,[6],70%
CCOc1nc(NC(=O)Cc2cc(OC)ccc2OC)cc(N)c1C#N,residual activity,[1],69%
same,residual activity,[7],59%
O=c1c(-c2ccc(F)cc2)c(-c2ccncc2)[nH]n1-c1ccc(Cl)cc1,residual activity,[1],75%
same,residual activity,[7],38%
same,residual activity,[8],66%
same,residual activity,[14],122%
same,residual activity,[9],102%
same,residual activity,[13],55%
